Measured values reported in PubChem BioAssay (EPA / NIEHS).
Results filed as inconclusive are left out. Active and inactive are the calls of the source. Rule for the calls: active = hit-call score of the fitted dose curve at least 0.9, where 1 is the maximum; inconclusive = response in the unintended direction; inactive = score below 0.9.

The molecules below were run against Muscarinic acetylcholine receptor M2 (Homo sapiens) (UniProt P08172) (assay: NVS_GPCR_hM2: NovaScreen (NVS) G Protein-Coupled Receptor Assay for human Muscarinic, M2 Receptor (AID 2283273)).
Muscarinic acetylcholine receptor M2 (Homo sapiens), sequence (P08172 whole entry, looked up): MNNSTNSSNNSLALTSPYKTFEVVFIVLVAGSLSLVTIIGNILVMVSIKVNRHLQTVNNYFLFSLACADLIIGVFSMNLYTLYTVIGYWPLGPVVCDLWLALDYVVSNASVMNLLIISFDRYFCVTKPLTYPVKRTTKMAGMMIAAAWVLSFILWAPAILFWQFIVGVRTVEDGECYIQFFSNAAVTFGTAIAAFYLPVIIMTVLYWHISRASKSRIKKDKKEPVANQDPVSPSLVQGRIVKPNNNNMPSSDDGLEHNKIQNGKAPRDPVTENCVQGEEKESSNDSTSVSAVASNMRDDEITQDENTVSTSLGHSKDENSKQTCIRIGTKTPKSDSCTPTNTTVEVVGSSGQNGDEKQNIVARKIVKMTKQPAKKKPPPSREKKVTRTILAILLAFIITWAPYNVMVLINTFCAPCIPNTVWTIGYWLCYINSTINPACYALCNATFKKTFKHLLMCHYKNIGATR
Outline: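 Filter-based radiodetection read bound radioligand 1 h after dosing CHO-derived membrane protein. Single-concentration duplicates (25 uM) first, then concentration-response for actives; signal loss versus DMSO scored.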
With `C[Si](Cn1cncn1)(c1ccc(F)cc1)c1ccc(F)cc1` the outcome was “inactive”.
`CCCOCC(=Nc1ccc(Cl)cc1C(F)(F)F)n1ccnc1` was tested, and the outcome was “inactive”.
`S=C1NCCN1` was tested, and the outcome was “inactive”.
For `COc1cccc(C(=O)NN(C(=O)c2cc(C)cc(C)c2)C(C)(C)C)c1C`, the outcome was “inactive”.
`Cc1cc(C2CC2)nc(Nc2ccccc2)n1` was tested, and the AC50 was 6.13 µM (active).
For `C[N+]1(C)CCCCC1`, the outcome was “inactive”.

What follows are molecules tested against human Muscarinic, M4 Receptor, CHRM4 (gene 1132) (UniProt P08173) (assay: NVS_GPCR_hM4: NovaScreen (NVS) G Protein-Coupled Receptor Assay for human Muscarinic, M4 Receptor (AID 2283274)).
human Muscarinic, M4 Receptor, CHRM4 (gene 1132), sequence (P08173 whole entry, looked up): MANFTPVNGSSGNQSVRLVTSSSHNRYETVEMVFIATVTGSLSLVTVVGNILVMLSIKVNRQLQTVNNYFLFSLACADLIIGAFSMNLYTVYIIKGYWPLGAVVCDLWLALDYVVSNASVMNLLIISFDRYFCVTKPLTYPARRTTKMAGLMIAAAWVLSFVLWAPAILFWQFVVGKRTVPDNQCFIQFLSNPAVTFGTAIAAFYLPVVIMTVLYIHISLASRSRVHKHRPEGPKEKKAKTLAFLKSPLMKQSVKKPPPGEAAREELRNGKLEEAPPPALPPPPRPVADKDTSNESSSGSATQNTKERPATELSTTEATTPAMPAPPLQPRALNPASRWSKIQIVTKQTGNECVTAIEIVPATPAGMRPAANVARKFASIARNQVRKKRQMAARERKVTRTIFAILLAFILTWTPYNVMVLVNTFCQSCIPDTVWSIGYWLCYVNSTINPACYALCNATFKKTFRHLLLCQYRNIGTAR
Outline: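 Filter-based scintillation counting of radioligand bound to CHO-expressed human M4 preparations after 1 h; loss of signal fitted versus DMSO. Initial duplicate testing at 25 uM, concentration-response follow-up for actives.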
For `CC[C@H](C)[C@H]1O[C@]2(C=C[C@@H]1C)C[C@@H]1C[C@@H](C/C=C(\C)[C@@H](O[C@H]3C[C@H](OC)[C@@H](O[C@H]4C[C@H](OC)[C@@H](NC)[C@H](C)O4)[C@H](C)O3)[C@@H](C)/C=C/C=C3\CO[C@@H]4[C@H](O)C(C)=C[C@@H](C(=O)O1)[C@]34O)O2`, the AC50 was 12.9 µM (active).
`C[Si](Cn1cncn1)(c1ccc(F)cc1)c1ccc(F)cc1` was tested, and the AC50 was 14.4 µM (active).
For `CCOP(=S)(OCC)Oc1ccc([N+](=O)[O-])cc1`, the AC50 was 7.24 µM (active).
With `CC(C1CC1)C(O)(Cn1cncn1)c1ccc(Cl)cc1` (configuration not stated) the AC50 was 12.1 µM (active).
For `CC1=NNC(=O)N(/N=C/c2cccnc2)C1`, the outcome was “inactive”.
In the case of `FC(F)C(F)(F)OCC(Cn1cncn1)c1ccc(Cl)cc1Cl` (configuration not stated), the outcome is reported as “inactive”.
For `Cc1cc(C2CC2)nc(Nc2ccccc2)n1`, the AC50 was 6.51 µM (active).
`CC(C)N(C(=O)SCC(Cl)=C(Cl)Cl)C(C)C` was tested, and the outcome was “inactive”.

These molecules were tested against human Neuropeptide Receptor Y1 (NPY1), NPY1R (gene 4886) (UniProt P25929) (assay: NVS_GPCR_hNPY1: NovaScreen (NVS) G Protein-Coupled Receptor Assay for human Neuropeptide Receptor Y1 (NPY1) (AID 2283276)).
human Neuropeptide Receptor Y1 (NPY1), NPY1R (gene 4886), sequence (P25929 whole entry, looked up): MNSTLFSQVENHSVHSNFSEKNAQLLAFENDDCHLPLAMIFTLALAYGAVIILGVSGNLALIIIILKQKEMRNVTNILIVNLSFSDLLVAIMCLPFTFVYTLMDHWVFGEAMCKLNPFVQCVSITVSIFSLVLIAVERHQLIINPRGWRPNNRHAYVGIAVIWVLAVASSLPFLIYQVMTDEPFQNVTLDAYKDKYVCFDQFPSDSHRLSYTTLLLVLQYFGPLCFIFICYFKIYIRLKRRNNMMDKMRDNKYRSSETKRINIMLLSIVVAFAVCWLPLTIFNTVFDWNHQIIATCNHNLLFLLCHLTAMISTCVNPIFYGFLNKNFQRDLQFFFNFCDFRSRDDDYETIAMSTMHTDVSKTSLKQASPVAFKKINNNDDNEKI
Outline: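 Displacement of specific radioligand from NPY1 receptor of SK-N-MC origin, read by filtration and scintillation after 1 h. Compounds first tested at 25 uM in duplicate, then actives in concentration series; signal loss relative to DMSO.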
`CC[C@H](C)[C@H]1O[C@]2(C=C[C@@H]1C)C[C@@H]1C[C@@H](C/C=C(\C)[C@@H](O[C@H]3C[C@H](OC)[C@@H](O[C@H]4C[C@H](OC)[C@@H](NC)[C@H](C)O4)[C@H](C)O3)[C@@H](C)/C=C/C=C3\CO[C@@H]4[C@H](O)C(C)=C[C@@H](C(=O)O1)[C@]34O)O2` was tested, and the AC50 was 18.3 µM (active).
In the case of `N#CSCSC#N`, the AC50 is reported as 12.6 µM (active).
In the case of `S=C1NCCN1`, the outcome is reported as “inactive”.
With `COP(=O)(OC)OC(Br)C(Cl)(Cl)Br` (configuration not stated) the AC50 was 15.5 µM (active).

Each molecule was assayed against Neuropeptide Y receptor type 2 (Homo sapiens) (UniProt P49146) (assay: NVS_GPCR_hNPY2: NovaScreen (NVS) G Protein-Coupled Receptor Assay for human Neuropeptide Receptor Y2 (NPY2) (AID 2283277)).
Neuropeptide Y receptor type 2 (Homo sapiens), sequence (P49146 whole entry, looked up): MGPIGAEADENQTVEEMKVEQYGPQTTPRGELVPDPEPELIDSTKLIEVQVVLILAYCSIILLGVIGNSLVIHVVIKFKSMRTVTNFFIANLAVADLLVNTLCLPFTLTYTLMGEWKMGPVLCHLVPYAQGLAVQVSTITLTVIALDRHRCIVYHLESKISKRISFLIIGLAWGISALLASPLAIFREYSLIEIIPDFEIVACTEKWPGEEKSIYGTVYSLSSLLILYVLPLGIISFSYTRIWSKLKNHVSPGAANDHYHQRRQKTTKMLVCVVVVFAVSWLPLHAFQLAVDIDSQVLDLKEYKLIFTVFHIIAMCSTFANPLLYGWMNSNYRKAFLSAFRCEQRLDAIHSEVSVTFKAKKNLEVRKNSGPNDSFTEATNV
Outline: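 Chemicals were first tested in duplicate at 25 uM, then actives in singleton concentration series to 50 uM. Tracer binding to SK-N-MC-derived protein measured cell-free after 1 h via filter scintillation; signal loss relative to DMSO.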
With `CN1COCN(Cc2cnc(Cl)s2)C1=N[N+](=O)[O-]` the outcome was “inactive”.
In the case of `Nc1nc(N)nc(NC2CC2)n1`, the outcome is reported as “inactive”.
For `C[N+]1(C)CCCCC1`, the outcome was “inactive”.

Each molecule was assayed against human Neurokinin, NK2 Receptor, TACR2 (gene 6865) (UniProt P21452) (assay: NVS_GPCR_hNK2: NovaScreen (NVS) G Protein-Coupled Receptor Assay for human Neurokinin, NK2 Receptor (AID 2283278);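 note: actives reduce bound radioligand signal relative to DMSO baseline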).
human Neurokinin, NK2 Receptor, TACR2 (gene 6865), sequence (P21452 whole entry, looked up): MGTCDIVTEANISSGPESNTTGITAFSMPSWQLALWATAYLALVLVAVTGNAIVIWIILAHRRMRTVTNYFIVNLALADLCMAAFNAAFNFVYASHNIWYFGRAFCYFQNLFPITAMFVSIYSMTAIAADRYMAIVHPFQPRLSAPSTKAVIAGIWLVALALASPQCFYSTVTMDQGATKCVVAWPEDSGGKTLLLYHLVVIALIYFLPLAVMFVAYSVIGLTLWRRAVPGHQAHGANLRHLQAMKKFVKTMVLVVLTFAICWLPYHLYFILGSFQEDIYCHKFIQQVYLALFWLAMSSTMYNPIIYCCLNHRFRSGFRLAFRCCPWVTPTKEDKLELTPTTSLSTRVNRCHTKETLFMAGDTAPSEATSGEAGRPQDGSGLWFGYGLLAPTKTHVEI
Outline: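 Filter-based scintillation counting measured radioligand bound to receptor extracted from CHO cells, 4 hours after compound addition. Chemicals screened first at 25 uM in duplicate, with actives retested in concentration series relative to DMSO.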
In the case of `CC[C@H](C)[C@H]1O[C@]2(C=C[C@@H]1C)C[C@@H]1C[C@@H](C/C=C(\C)[C@@H](O[C@H]3C[C@H](OC)[C@@H](O[C@H]4C[C@H](OC)[C@@H](NC)[C@H](C)O4)[C@H](C)O3)[C@@H](C)/C=C/C=C3\CO[C@@H]4[C@H](O)C(C)=C[C@@H](C(=O)O1)[C@]34O)O2`, the AC50 is reported as 8.41 µM (active).
In the case of `CCCOCC(=Nc1ccc(Cl)cc1C(F)(F)F)n1ccnc1`, the outcome is reported as “inactive”.
For `CC(C)[C@H](C(=O)O[C@H](C#N)c1cccc(Oc2ccccc2)c1)c1ccc(Cl)cc1`, the AC50 was 4.82 µM (active).
With `C#CCC1=C(C)C(OC(=O)C2C(C=C(C)C)C2(C)C)CC1=O` (configuration not stated) the outcome was “inactive”.
With `CCc1cccc(CC)c1N(COC)C(=O)CCl` the outcome was “inactive”.
`CC1(C(=O)Nc2ccc(O)c(Cl)c2Cl)CCCCC1` was tested, and the AC50 was 3.04 µM (active).
